The values below come from PubChem BioAssay (Tox21).

Results filed as inconclusive are left out. Entries that show only a call come without a potency. The source made the active and inactive calls. Unless noted, calls follow the shape of the dose curve; as a rule, active = well fitted cell-killing curve with a large enough effect in the repeat runs; inconclusive = weak or mixed curves, or effect the other way; inactive = flat fitted curve, though single readings scatter.
Potency is read from the fitted curve at half-maximal effect.

Chain of Androgen receptor (Homo sapiens) (P10275 whole entry, looked up): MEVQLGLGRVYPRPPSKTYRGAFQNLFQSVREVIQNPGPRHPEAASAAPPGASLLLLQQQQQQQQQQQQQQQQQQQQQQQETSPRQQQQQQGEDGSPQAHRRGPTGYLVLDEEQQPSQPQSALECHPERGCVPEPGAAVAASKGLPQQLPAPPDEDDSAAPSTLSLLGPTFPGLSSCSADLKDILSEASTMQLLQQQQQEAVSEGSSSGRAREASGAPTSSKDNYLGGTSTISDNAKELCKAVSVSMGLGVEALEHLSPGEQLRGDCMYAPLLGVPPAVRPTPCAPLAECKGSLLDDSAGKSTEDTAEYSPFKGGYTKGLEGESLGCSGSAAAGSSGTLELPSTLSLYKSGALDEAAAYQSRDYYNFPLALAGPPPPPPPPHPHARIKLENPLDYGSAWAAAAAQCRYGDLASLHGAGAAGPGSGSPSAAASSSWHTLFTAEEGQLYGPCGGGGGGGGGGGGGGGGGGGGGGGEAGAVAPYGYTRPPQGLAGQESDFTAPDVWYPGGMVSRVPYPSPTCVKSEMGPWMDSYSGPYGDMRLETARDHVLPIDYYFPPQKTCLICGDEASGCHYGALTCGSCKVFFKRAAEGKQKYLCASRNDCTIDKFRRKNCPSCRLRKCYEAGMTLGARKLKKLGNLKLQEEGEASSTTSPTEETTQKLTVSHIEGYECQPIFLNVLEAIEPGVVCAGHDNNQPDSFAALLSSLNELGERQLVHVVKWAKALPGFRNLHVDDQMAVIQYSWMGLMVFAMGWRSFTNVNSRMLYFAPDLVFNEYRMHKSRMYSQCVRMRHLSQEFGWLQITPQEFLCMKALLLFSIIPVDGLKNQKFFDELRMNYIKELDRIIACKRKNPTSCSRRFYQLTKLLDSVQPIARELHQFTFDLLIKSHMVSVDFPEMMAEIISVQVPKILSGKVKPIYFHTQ

Tested on in one assay: not listed separately
Put plainly: qHTS assay to identify small molecule agonists of the androgen receptor (AR) signaling pathway in the presence of an antagonist - cell viability counter screen (AID 1259379). Also: nearly all actives have a fitted effect of over 25% in size. The settings on record: MDA-kb2 viability, CellTiter-Fluor, 16 h; series mostly up to 92.4 µM. The gist of the method: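 Cytotoxicity is assessed by CellTiter-Fluor in MDA-kb2 cells carrying an MMTV-driven luciferase reporter. Cells receive 3.0uM nilutamide plus compounds at 15 concentrations and incubate 16 hr at 37C without CO2 before fluorescence reading.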
Background: In qHTS, concentration-response curves come from the screen itself.
With `C=CC(=O)NC(C)C`, the Potency result is “inactive”.

In the case of `CCCCCCCCCCCCCCCC(=O)OCC`, the Potency result is “inactive”.

As for `CC(C)(C)C1(CCc2ccc(Cl)cc2)CO1` (configuration not stated), the Potency result is “inactive”.

As for `CC(=O)Oc1cccc(O)c1`, the Potency entry is “inactive”.

Regarding `O=C(Oc1ccccc1)c1ccc2ccccc2c1O`, the Potency result is “inactive”.

Turning to `CC(C)(C)S`, the Potency entry is “inactive”.

As for `CC[C@H]1OC(=O)[C@H](C)[C@@H](O[C@H]2C[C@@](C)(OC)[C@@H](O)[C@H](C)O2)[C@H](C)[C@@H](O[C@@H]2O[C@H](C)C[C@H](N(C)C)[C@H]2O)[C@](C)(O)C[C@@H](C)/C(=N\OCOCCOC)[C@H](C)[C@@H](O)[C@]1(C)O`, the Potency result is “inactive”.

For the compound `FC(F)(F)C(F)(F)C(F)(F)C(F)(F)CCI`, the Potency result was “inactive”.

As to `O=c1[nH]c2cc(C(F)(F)F)c(N3CCOCC3)cc2n(CP(=O)(O)O)c1=O`, the Potency result was “inactive”.

On to `C=Cc1ccc(OC(C)=O)cc1`, for which the Potency entry is “inactive”.

As to `CCCCCCCC(=O)OCCCCCC`, the Potency entry was “inactive”.

With `CCCCCCCCCCCC(=O)OCC(O)CO` (configuration not stated), the Potency result was “inactive”.

Consider `O=C(O)CCC(=O)OC[C@@H](NC(=O)C(Cl)Cl)[C@H](O)c1ccc([N+](=O)[O-])cc1`, for which the Potency entry is “inactive”.

`CCOC(=O)N1CCC(Nc2ccc(Cl)cc2N)CC1`: the Potency entry is “inactive”.

Take `NC(=O)c1ccccc1[N+](=O)[O-]`: the Potency entry is “inactive”.

With `O=C1[C@@H]2[C@H]3CC[C@H](C3)[C@@H]2C(=O)N1CCCCN1CCN(c2ncccn2)CC1`, the Potency result is “inactive”.

In the case of `CC(=O)C(=O)CC(C)C`, the Potency result is “inactive”.

For the compound `C1CCCCC1`, the Potency entry is “inactive”.

For `O=C(NS(=O)(=O)/C=C/c1ccccc1)c1ccc(F)cc1Cl`, the Potency result was “inactive”.

Consider `CN1CCCN(C(c2ccccc2)c2ccc(Cl)cc2)CC1` (configuration not stated), for which the Potency was 26.6 µM (active).

Turning to `CNc1c2c(nn1C)CCCC2`, the Potency entry is “inactive”.

As to `CCCCC[C@H](O)/C=C/[C@H]1[C@H](O)CC(=O)[C@@H]1C/C=C\CCCC(=O)O`, the Potency entry was “inactive”.

Turning to `CCSC(=O)N(CC)CC`, the Potency entry is “inactive”.

With `COC(C)(C)OC`, the Potency result is “inactive”.

On to `O=C(O)CCC(=O)c1ccc(-c2ccccc2)cc1`, for which the Potency entry was “inactive”.

On to `CC(C)c1ccc(C(=O)N=C(N)N)cc1S(C)(=O)=O`, for which the Potency result is “inactive”.

Regarding `Cc1ccc2c(c1)CCCN2`, the Potency result was “inactive”.

For the compound `Nc1cccc2c(N)cccc12`, the Potency entry was “inactive”.

For `CCN(CC)C(=O)/C(C#N)=C/c1cc(O)c(O)c([N+](=O)[O-])c1`, the Potency was 23.7 µM (active).

Tested on in a further assay: not listed separately
Put plainly: qHTS assay to identify small molecule agonists of the estrogen receptor beta (ER-beta) signaling pathway - cell viability counter screen (AID 1259380). Also: nearly all actives have a fitted effect of over 30% in size. The settings on record: ER-beta-bla HEK293T viability, CellTiter-Glo luminescence, 16 h; series mostly up to 92.4 µM. A digest of the protocol: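 Cytotoxicity is measured in parallel with the reporter screen: after 16 hr compound exposure at 37C and a 2 hr LiveBLAzer step, CellTiter-Glo is added to the same ER-beta-UAS-bla HEK293T wells and luminescence read after 30 min.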
For `C=CC(=O)NC(C)C`, the Potency result is “inactive”.

Turning to `CCCCCCCCCCCCCCCC(=O)OCC`, the Potency entry is “inactive”.

Take `CC(C)(C)C1(CCc2ccc(Cl)cc2)CO1` (configuration not stated): the Potency entry was “inactive”.

For the compound `O=C(Oc1ccccc1)c1ccc2ccccc2c1O`, the Potency entry was “inactive”.

Turning to `CC(C)(C)S`, the Potency result was “inactive”.

Turning to `CC[C@H]1OC(=O)[C@H](C)[C@@H](O[C@H]2C[C@@](C)(OC)[C@@H](O)[C@H](C)O2)[C@H](C)[C@@H](O[C@@H]2O[C@H](C)C[C@H](N(C)C)[C@H]2O)[C@](C)(O)C[C@@H](C)/C(=N\OCOCCOC)[C@H](C)[C@@H](O)[C@]1(C)O`, the Potency result is “inactive”.

Regarding `FC(F)(F)C(F)(F)C(F)(F)C(F)(F)CCI`, the Potency entry was “inactive”.

With `O=c1[nH]c2cc(C(F)(F)F)c(N3CCOCC3)cc2n(CP(=O)(O)O)c1=O`, the Potency entry is “inactive”.

As for `C=Cc1ccc(OC(C)=O)cc1`, the Potency entry is “inactive”.

As to `CCCCCCCC(=O)OCCCCCC`, the Potency entry is “inactive”.

With `CCOC(=O)N1CCC(Nc2ccc(Cl)cc2N)CC1`, the Potency result was “inactive”.

For the compound `NC(=O)c1ccccc1[N+](=O)[O-]`, the Potency entry is “inactive”.

For the compound `O=C1[C@@H]2[C@H]3CC[C@H](C3)[C@@H]2C(=O)N1CCCCN1CCN(c2ncccn2)CC1`, the Potency result is “inactive”.

With `CC(=O)C(=O)CC(C)C`, the Potency result is “inactive”.

As to `C1CCCCC1`, the Potency result was “inactive”.

Turning to `O=C(NS(=O)(=O)/C=C/c1ccccc1)c1ccc(F)cc1Cl`, the Potency result was “inactive”.

Consider `CN1CCCN(C(c2ccccc2)c2ccc(Cl)cc2)CC1` (configuration not stated), for which the Potency is 13.3 µM (active).

As to `CNc1c2c(nn1C)CCCC2`, the Potency entry was “inactive”.

On to `CCCCC[C@H](O)/C=C/[C@H]1[C@H](O)CC(=O)[C@@H]1C/C=C\CCCC(=O)O`, for which the Potency entry is “inactive”.

For the compound `CCSC(=O)N(CC)CC`, the Potency entry was “inactive”.

`COC(C)(C)OC`: the Potency entry was “inactive”.

Regarding `c1ccc(CCCc2ccncc2)cc1`, the Potency entry is “inactive”.

For the compound `O=C(O)CCC(=O)c1ccc(-c2ccccc2)cc1`, the Potency entry is “inactive”.

As for `CCN(CC)c1cccc(O)c1`, the Potency result is “inactive”.

Regarding `CC(C)c1ccc(C(=O)N=C(N)N)cc1S(C)(=O)=O`, the Potency entry is “inactive”.

Turning to `Cc1ccc2c(c1)CCCN2`, the Potency entry is “inactive”.

Regarding `Nc1cccc2c(N)cccc12`, the Potency is 4.86 µM (active).

On to `CCN(CC)C(=O)/C(C#N)=C/c1cc(O)c(O)c([N+](=O)[O-])c1`, for which the Potency result was “inactive”.

The next assay deals with Androgen receptor (Homo sapiens) (UniProt P10275). Kind of assay: qHTS assay to identify small molecule agonists of the androgen receptor (AR) signaling pathway in the presence of an antagonist (AID 1259381; calls by dose curve; also: nearly all actives have a fitted effect of over 15% in size). Particulars: MDA-kb2 MMTV-luciferase, AR agonist + nilutamide, 16 h; series mostly up to 92.4 µM. The gist of the method:
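Agonist-mode confirmation screen: human MDA-kb2 cells stably expressing luciferase under an MMTV promoter bearing AR and GR response elements, co-treated with 3.0uM nilutamide (final). Luminescence measured after 16hr compound incubation.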
Turning to `O=C(Oc1ccccc1)c1ccc2ccccc2c1O`, the Potency result was “inactive”.

`C=Cc1ccc(OC(C)=O)cc1`: the Potency entry was “inactive”.

On to `CCCCCCCC(=O)OCCCCCC`, for which the Potency result was “inactive”.

Consider `CCOC(=O)N1CCC(Nc2ccc(Cl)cc2N)CC1`, for which the Potency entry was “inactive”.

Consider `CN1CCCN(C(c2ccccc2)c2ccc(Cl)cc2)CC1` (configuration not stated), for which the Potency result was “inactive”.

As for `CCCCC[C@H](O)/C=C/[C@H]1[C@H](O)CC(=O)[C@@H]1C/C=C\CCCC(=O)O`, the Potency entry is “inactive”.

For `O=C(O)CCC(=O)c1ccc(-c2ccccc2)cc1`, the Potency result was “inactive”.

Regarding `CCN(CC)c1cccc(O)c1`, the Potency entry was “inactive”.

Turning to `Nc1cccc2c(N)cccc12`, the Potency is 54.5 µM (active).

For `CCN(CC)C(=O)/C(C#N)=C/c1cc(O)c(O)c([N+](=O)[O-])c1`, the Potency result is “inactive”.
